Screening results: PubChem BioAssay, National Center for Advancing Translational Sciences (NCATS)
NPC1 promoter act = activators of NPC1 promoter; Huh7 NPC1 promoter luciferase reporter, 24 h; actives 2.4% (n = 320,000); Potency, µM (doses to about 9.22 µM), without a hit: at the highest dose activation, most hits filed as activators; also: % of control where 0% means no effect; nearly all actives have a fitted effect of over 60% in size
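Luminescence read-out of NPC1 promoter-driven luciferase in stably transfected Huh7 cells; compounds delivered in DMSO and left 24 h at 37C, 5% CO2, qHTS titration format.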
ELG1 repair inh = inhibitors of ELG1-dependent DNA repair in HEK293T cells; HEK293T ELG1-luciferase reporter, luminescence, 16 h; DNA damage induced by 5-fluorouridine; Potency, µM (titrated, usually from 46.1 µM), for inactives: top-dose activity change, negative = inhibition, hits mostly inhibitors; actives 2.3% (n = 330,000); also: % is scaled to controls: 0 for no effect and ±100 for the full control effect; nearly all actives have a fitted effect of over 55% in size
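Cells (2,000 per well) received 5-fluorouridine plus test compound or DMSO and were incubated 16 hr at 37 °C, 5% CO2. Luciferase activity was read by luminescence 30 min after ONE-Glo addition; signal suppression marked inhibition of damage-induced ELG1 function.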
ELG1 genotox = genotoxicity induction in ELG1-luciferase HEK293T cells. Potency, µM (titrated, usually from 46 µM), for inactives: at the highest dose activity change, positive = activation, most hits filed as activators. actives 1.3% (n = 330,000). HEK293T ELG1-luciferase reporter, luminescence, 16 h; also: % of control where 0% means no effect; nearly all actives have a fitted effect of over 60% in size
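DMSO vehicle served as control against compound-treated ELG1-luciferase HEK293T cells; exposure lasted 16 hr at 37 °C and 5% CO2, followed by ONE-Glo luminescence detection after 30 min.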
SMN2 splice enh = enhancers of SMN2 splice variant expression; HEK293 SMN2-luciferase splicing reporter, luminescence, 30-36 h; Potency, µM (titrated, usually from 46.1 µM), for inactives: at the top dose activity change, positive = activation, usual class: activators; actives 2.8% (n = 210,000); AID 1458; also: % of control where 0% means no effect; nearly all actives have a fitted effect of over 55% in size
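HEK293 cells carry an SMN2 minigene-luciferase reporter in which exon 7 inclusion puts luciferase in frame. Cells were seeded at 2000 cells/well, attached for 10-12 hours, then exposed to compounds for 30-36 hours at 37C before ONE-Glo luminescence.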
Rab9 promoter act = activators of Rab9 promoter | Potency, µM (top dose mostly 9.22 µM), without a hit: at the highest dose activation, negative = inhibition, most hits filed as activators | actives 2.8% (n = 320,000) | Huh7 Rab9 promoter-luciferase reporter, luminescence, 24 h; also: % of control where 0% means no effect; nearly all actives have a fitted effect of over 60% in size
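Huh7 cells stably carrying Rab9 promoter–luciferase reporter, plated 1500 cells/well, compound added after 2 h and incubated 24 h at 37 °C; luciferase luminescence then read after 10 min with detection reagent.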
FLuc modulator = counter-screen for miR-21 project: firefly luciferase inhibitors or activators; P08659; purified FLuc, Km substrates, luminescence inhibition; Potency, µM (highest dose often 57.5 µM), without a hit: at the top dose activity change, negative = inhibition, hits mostly inhibitors; actives 6.9% (n = 360,000); AID 588342;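 also: plate controls were vehicle for no effect and reference inhibitor for full effect; nearly all actives have a fitted effect of over 55% in size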
Target sequence (P08659 whole entry, looked up): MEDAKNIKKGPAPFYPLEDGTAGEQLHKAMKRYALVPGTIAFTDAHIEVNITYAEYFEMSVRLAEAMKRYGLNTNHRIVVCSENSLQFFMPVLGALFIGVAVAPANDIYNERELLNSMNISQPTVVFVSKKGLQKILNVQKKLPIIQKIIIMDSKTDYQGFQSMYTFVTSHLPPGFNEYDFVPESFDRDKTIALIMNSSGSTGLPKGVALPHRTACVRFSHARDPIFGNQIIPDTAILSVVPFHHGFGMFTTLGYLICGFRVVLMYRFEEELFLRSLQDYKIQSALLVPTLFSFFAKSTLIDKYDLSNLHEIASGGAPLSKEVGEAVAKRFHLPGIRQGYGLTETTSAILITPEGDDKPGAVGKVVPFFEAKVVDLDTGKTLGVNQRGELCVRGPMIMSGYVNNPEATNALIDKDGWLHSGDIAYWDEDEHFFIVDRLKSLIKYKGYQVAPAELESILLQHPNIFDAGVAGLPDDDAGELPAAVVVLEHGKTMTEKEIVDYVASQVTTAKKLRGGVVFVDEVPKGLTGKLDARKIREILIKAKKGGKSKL
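Purified P. pyralis luciferase (10nM final) with 10uM D-luciferin and 10uM ATP (Km levels) in 50mM Tris acetate pH 7.5, 10mM Mg acetate, 0.01% Tween-20, 0.05% BSA; qHTS 6-point titration, ~60 µM downward; luminescence read.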
Numbers without * were called inactive; ? = inconclusive; nt = no result given; [ ] = remark or other dose. An excerpt weighted towards active compounds, which were near 9.3% of everything screened. Calls follow the shape of the dose curve; as a rule, active = well fitted curve in the direction sought with a large enough effect; inconclusive = small, poorly fitted or top-dose-only effect, or another doubt; inactive = no such curve, though single readings can be large; an effect the other way counts as inactive or inconclusive. Potency is read from the fitted curve at half-maximal effect.

SMILES | NPC1 promoter act | ELG1 repair inh | ELG1 genotox | SMN2 splice enh | Rab9 promoter act | FLuc modulator
O=C(COC(=O)C1CCC1)Nc1ccc(Oc2ccccc2)cc1 | 1% | ? | 6% | -20% | -6% | ?
CCOc1ccc(-n2nc(CO)c(C(=O)NCc3cccs3)n2)cc1 | nt | nt | nt | -10% | nt | 19µM*
COc1ccc(NC(=O)Nc2ccc(F)c(Cl)c2)cc1 | 3.5µM* | ? | 4% | 14µM* | 2.8µM* | ?
C=CC[C@H](CC(=O)N(CCO)Cc1ccccc1)C(=O)N[C@H](COC(=O)[C@@H](CC=C)Cc1ccc(F)cc1)Cc1c[nH]c2ccccc12 | nt | 23µM* | -9% | nt | nt | nt
COc1ccc(-c2cc(C(=O)NCCN3CCOCC3)c3ccccc3n2)cc1 | 0% | 22% | -1% | -6% | 1% | 17µM*
Cc1ccc(S(=O)(=O)NCC(=O)N(CC(=O)NCC2CCCO2)Cc2ccccc2)cc1 (centres undefined) | 0% | 1% | 0% | 20% | 1% | -2%
COc1ccc(C(=O)CCC(=O)NC2=NCCS2)cc1 | 5% | ? | 8% | nt | 2% | -6%
C=C1C(=O)[C@@]23[C@H](O)C[C@@H]4C(C)(C)CC[C@H](O)[C@@]4(C)[C@@H]2CC[C@@H]1[C@H]3O | -19% | 6.5µM* | -11% | -85% | -43% | 3%
Cc1ccc2oc(-c3cccc(NC(=O)c4cccc5c(Br)cccc45)c3)nc2c1 | nt | nt | nt | -3% | nt | -17%
O=c1c2cc(-c3ccccc3)sc2ncn1/N=C/c1ccco1 | ? | ? | ? | 10% | 3.5µM* | 8.5µM*
CS(=O)(=O)Nc1cccc(S(=O)(=O)N2CCN(C(=O)c3ccccc3)CC2)c1 | 0% | 1% | -2% | nt | -4% | 4%
Cc1cc(-c2nnco2)c(C)n1-c1ccc(F)cc1 | 26% | ? | 5% | 0% | 30% | 17µM*
CCCCC(=O)Nc1sc2c(c1-c1nc3ccccc3s1)CCN(C(C)=O)C2 | -10% | 18µM* | -33% | 12% | -10% | 0%
COc1ccc(/C=C/C(=O)Nc2ccccc2C(=O)NCC(c2ccc(OC)cc2)N(C)C)cc1 (centres undefined) | 17% | ? | 6% | nt | 21% | 11µM*
C=CCNCCOCCOc1ccc(Cl)cc1C(C)(C)C | 0% | 8% | -3% | -14% | -3% | 0%
Cc1ccc(C(=O)N/N=C\c2cccnc2)s1 | 24% | ? | ? | nt | ? | 6.7µM*
Cc1cccc(NC(=O)/C(C#N)=C\c2cccnc2)c1 | 0% | 9% | -2% | -12% | -2% | ?
O=C(N/N=C/c1c[nH]c2ccccc12)c1cccs1 | ? | ? | 23µM* | nt | ? | 9.5µM*
COc1ccc(-c2nnc(N(C)C(=O)c3ccno3)s2)cc1 | ? | ? | ? | 11µM* | 3.2µM* | 11µM*
C=C1c2ccccc2O[C@H](C(=O)OCC)[C@@H]1C1CCCCC1 | nt | 2% | 2% | nt | nt | nt
Cc1ccc(-c2cc(-c3ccccc3O)nc(N/N=C/c3cccnc3)n2)cc1 | 17% | ? | -2% | -12% | 25% | ?
CC1CCN(c2csc3ccc(F)cc3c2=O)CC1 | nt | nt | nt | nt | nt | 6µM*
CN(C)c1ccc(C=C(c2nnnn2-c2ccccc2)c2nnnn2-c2ccccc2)cc1 | -2% | 12µM* | -7% | -6% | -4% | 6%
COc1ccc(C2=Nc3ccccc3OC2)cc1 | 1.6µM* | ? | 0.52µM* | ? | 1.6µM* | 0.85µM*
Cc1ccc2ccccc2c1COC(=O)c1nonc1N | 1% | 2% | 1% | 21% | -2% | 2%
SMILES | NPC1 promoter act | ELG1 repair inh | ELG1 genotox | SMN2 splice enh | Rab9 promoter act | FLuc modulator
Cc1ccc(OC(=O)c2ccc(C)c([N+](=O)[O-])c2)cn1 | -1% | 3% | 1% | 11% | -4% | ?
COCCCNC(=O)c1ccc(Cn2c(=O)c3ccccc3n(Cc3ccc(C)cc3)c2=O)cc1 | 4% | 36% | 13% | 8% | -4% | -4%
Cc1ccc(-c2ccc(OCC(=O)N3CCOCC3)cc2)cc1 | 16% | ? | ? | -2% | 18% | 19µM*
CN(C(=O)/C=C/c1ccco1)c1ccccc1C(=O)O | -3% | 8% | 0% | nt | -9% | -6%
C/C(=N\NC(=O)c1ccccc1F)c1cccc(NC(=O)c2ccccc2)c1 | 24% | ? | ? | nt | 11% | 2.7µM*
Cc1ccc(C(=O)NC(=S)Nc2ccc(N3CCOCC3)cc2)cc1C | -3% | 10µM* | -3% | -9% | -5% | -5%
O=C(NCc1cccs1)c1noc2c1CCCCC2 | ? | ? | 18µM* | 29% | ? | ?
Cc1[nH]c2ccccc2c1C(=O)C(=O)N1CCN(C(=O)c2ccco2)CC1 | -2% | 5% | -1% | -24% | 1% | 6%
COc1ccc(NC(=O)Nc2ccccc2C(N)=O)cc1 | -6% | 5% | 7% | 10% | 1% | 5.4µM*
O=C(O)c1ccccc1NC(=O)c1cc2ccccc2oc1=O | 3.5µM* | ? | ? | nt | 2.8µM* | 7.6µM*
Cc1c(/C=N/NC(=O)c2cc(=O)[nH]c(=O)[nH]2)c2ccccn2c1C(=O)c1ccccc1 | 0% | -2% | -2% | -16% | -2% | 24µM*
Cn1cccc1-c1cc(C(=O)N/N=C/c2ccccc2Cl)[nH]n1 | ? | ? | ? | nt | ? | 19µM*
CCOC(=O)c1ccc(COC(=O)c2nonc2N)cc1 | 1% | ? | 0% | -13% | 2% | 15µM*
COc1ccc2cc(C#N)c(N3CCOCC3)nc2c1 | -4% | -26% | -7% | nt | -4% | -8%
COc1cc(C(=O)O)ccc1Cl | 2% | 1% | 5% | nt | -3% | -2%
CC(=O)Nc1cccc(C(=O)/C=C/c2ccc(Br)cc2)c1 | -2% | ? | -20% | 16% | -5% | ?
Cc1ccc(C)c(CSc2cn(CCNC(=O)c3cccs3)c3ccccc23)c1 | nt | nt | nt | -55% | nt | 3%
CC(/C=C/c1ccccc1F)=N\NC(=O)c1ccccc1 | ? | ? | ? | 16µM* | 3.2µM* | 17µM*
Cc1cc(C)c(C(=O)COC(=O)c2cccc(S(=O)(=O)NCc3ccccc3)c2)cc1C | -4% | ? | -1% | -15% | 2% | ?
O=C(c1cc(-c2ccc(Cl)cc2Cl)on1)N1CCCCCC1 | 0.71µM* | ? | 4.6µM* | nt | 0.71µM* | 1.2µM*
c1csc(-c2cnc3ccccc3n2)c1 | 4µM* | ? | ? | ? | ? | 11µM*
